Sampled rows, rich in hits. Any-hit rate of the full collection: about 10%.
Six1-Eya2 blk: blocks human Six1 binding to Eya2. AID 651725. 360,000 tested, 0.56% active. AlphaScreen GST-Six1/His-Eya2 binding, biochemical; stronger effect = lower value. activity change, % (no concentration beside the values); in the data active means activity change below about -65%; inconclusive means mostly about -30% to -63%
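AlphaScreen with GST-Six1 and His-Eya2 (5X mix: 250 nM and 500 nM), glutathione donor and nickel acceptor beads; buffer 50 mM Tris pH 8.0, 300 mM NaCl, 1 mM TCEP; 1 h at 37 C in the dark.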
JMJD2A Tudor inh: blocks the human JMJD2A Tudor domain. O75164. AID 504339. AlphaScreen JMJD2A-Tudor / H3K4me3 peptide binding. Potency, µM (series often up to 114 µM), actives largely listed as inhibitors. 390,000 tested, 4.4% active; further: nearly all actives have a fitted effect of over 50% in size
BAZ2B block: inhibitors of human BAZ2B bromodomain; 360,000 tested, 4.4% active; AlphaScreen BAZ2B-H3K14Ac peptide displacement; Q9UIF8; Potency, µM (doses to about 114 µM), hits mostly inhibitors; AID 504333; further: nearly all actives have a fitted effect of over 60% in size
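Protein-peptide AlphaScreen: BAZ2B 50 nM, b-H3K14Ac 50 nM, 1x PBS pH 7.4 + 0.01% Tween-20. Preincubation 30 min RT; cpd 30 min RT (top 110 uM); beads 20 min RT, light-protected.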
G9a block: G9a (human) methyltransferase inhibition | AID 504332 | Q96KQ7 | Potency, µM (highest dose often 102 µM), usual class: inhibitors | 350,000 tested, 8.8% active | G9a H3K9 monomethylation, AlphaScreen, 2 h; further: nearly all actives have a fitted effect of over 75% in size
Target sequence (Q96KQ7 913-1193 limits assumed): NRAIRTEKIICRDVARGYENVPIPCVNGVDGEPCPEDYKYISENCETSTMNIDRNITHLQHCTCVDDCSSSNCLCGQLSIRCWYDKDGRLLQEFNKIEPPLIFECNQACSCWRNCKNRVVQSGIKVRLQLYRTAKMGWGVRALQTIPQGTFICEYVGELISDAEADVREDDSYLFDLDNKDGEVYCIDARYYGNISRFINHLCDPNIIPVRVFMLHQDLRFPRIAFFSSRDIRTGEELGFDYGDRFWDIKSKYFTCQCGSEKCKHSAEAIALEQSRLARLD
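Readings reflect AlphaScreen signal from monomethyl-H3K9 antibody detection. HMT at 20 nM; substrate b-H3K9 500 nM; cofactor SAM 20 uM; 2 h RT reaction; compounds tested as titrations in qHTS with 15 min preincubation.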
HP1b chromo inh: blocks HP1-beta chromodomain binding to methylated histone tails; AlphaScreen HP1-beta / biotin-H3K9me3 peptide binding; Potency, µM (series often up to 114 µM), usual class: inhibitors; 390,000 tested, 0.56% active; AID 540317; further: nearly all actives have a fitted effect of over 70% in size
Target sequence (P83916 whole entry, looked up): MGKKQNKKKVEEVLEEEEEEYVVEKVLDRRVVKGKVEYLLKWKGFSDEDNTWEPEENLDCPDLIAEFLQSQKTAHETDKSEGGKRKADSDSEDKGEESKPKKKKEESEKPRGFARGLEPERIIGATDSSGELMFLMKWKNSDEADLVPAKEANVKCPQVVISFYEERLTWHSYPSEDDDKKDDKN
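HP1-beta protein (50 nM final) preincubated 30 min at room temperature with biotinylated H3(1-18)K9me3 peptide (50 nM) in PBS pH 7.4, 0.01% Tween-20, then compound added for 30 min. AlphaScreen streptavidin donor/nickel chelate acceptor beads (10 ug/mL final), 30 min dark, luminescence read.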
CtBP-E1A blk: CtBP/E1A binding inhibition; AlphaScreen GST-E1A/His-CtBP binding, 1536-well; stronger effect = lower value; activity change, % (no concentration beside the values); 340,000 tested, 0.49% active; AID 651724; in the data active means activity change below about -65%; inconclusive means mostly about -30% to -63%
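Homogeneous bead-based format: GST-tagged E1A captured on glutathione donor beads, His-tagged CtBP on nickel acceptor beads; compounds precede bead addition by 2 h at 37 °C.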
Numbers stand for hits; [ ] = dose if it differs, or a comment. Unless noted, the call rests on the fitted dose curve; in most records, active means well fitted inhibition curve with a large enough effect; inconclusive means small, poorly fitted or top-dose-only effect; inactive means no such curve, though single readings can be large or run the other way.

Cc1noc(C)c1-c1nc(NC2CCNCC2)c2ccccc2n1 was read as G9a block inactive[0.501 µM].
`C/C=C/c1ccc(OCC(O)CNCCc2ccc(OC)cc2)c(OC)c1` (centres undefined) gave Six1-Eya2 blk inactive, JMJD2A Tudor inh 20µM, BAZ2B block 56µM, G9a block 7.9µM, HP1b chromo inh inconclusive and CtBP-E1A blk inactive.
For CCOc1ccc(NC(=O)CSc2ccc3nnc(-c4cccnc4)n3n2)cc1 the results were Six1-Eya2 blk inactive, JMJD2A Tudor inh inactive, BAZ2B block inactive, G9a block inactive, HP1b chromo inh inactive and CtBP-E1A blk inactive.
For CCN(c1ccccc1)S(=O)(=O)c1c(C)nc2scc(C)n2c1=O the results were JMJD2A Tudor inh inactive, BAZ2B block inactive, G9a block inactive and HP1b chromo inh inactive.
Screening Cc1ccc(-c2ccc(SCC(=O)c3ccccc3)nn2)cc1 returned Six1-Eya2 blk inactive, JMJD2A Tudor inh inactive, BAZ2B block inactive, G9a block 35.5µM, HP1b chromo inh inactive and CtBP-E1A blk inactive.
For COc1ccc(S(=O)(=O)NCCCN2CCOCC2)cc1F the results were Six1-Eya2 blk inactive, JMJD2A Tudor inh inactive, BAZ2B block inactive, G9a block inactive, HP1b chromo inh inactive and CtBP-E1A blk inactive.
Screening O=C(/C=C/c1ccco1)N(c1ccccn1)c1ccccn1 returned Six1-Eya2 blk inconclusive, JMJD2A Tudor inh 22µM, BAZ2B block 22µM, G9a block 13µM, HP1b chromo inh 32µM and CtBP-E1A blk inactive.
`Cc1ccc(/C=N/Nc2cccc(C(=O)O)c2)s1` gave Six1-Eya2 blk inactive, JMJD2A Tudor inh inconclusive, BAZ2B block inactive, G9a block inconclusive, HP1b chromo inh inactive and CtBP-E1A blk inactive.
Oc1ccccc1C=NCCN1CCN(CCN=Cc2ccccc2O)C1c1ccccc1O (centres undefined) was read as Six1-Eya2 blk -86, JMJD2A Tudor inh 22µM, HP1b chromo inh inactive and CtBP-E1A blk -99.
O=[N+]([O-])c1ccc(/C=N/Nc2ncc(-c3ccccc3)cn2)cc1 was read as Six1-Eya2 blk inactive, JMJD2A Tudor inh inactive[11.4 µM], BAZ2B block inactive, G9a block inactive and HP1b chromo inh inactive.
`Cc1ccc(C(=O)NCCC2=CCCCC2)cc1S(=O)(=O)N1CCCCC1` gave Six1-Eya2 blk inactive, JMJD2A Tudor inh inactive, BAZ2B block inactive, G9a block inactive[0.501 µM], HP1b chromo inh inactive and CtBP-E1A blk inactive.
Screening C=C(C)Cn1c(SCC(=O)Nc2cc(C)ccc2C)nc2sc3c(c2c1=O)CCCC3 returned JMJD2A Tudor inh inactive, BAZ2B block inactive, G9a block inactive and HP1b chromo inh inactive.
`CC(=O)c1cccc(-c2ccnc3c2CC(C(=O)Nc2ccccc2)O3)c1` (centres undefined) gave Six1-Eya2 blk inactive and CtBP-E1A blk inactive.
Cc1ccc(OCC(=O)N/N=C/C=C/c2ccco2)c(Br)c1 was read as Six1-Eya2 blk inactive, JMJD2A Tudor inh inconclusive, BAZ2B block inactive, G9a block 45µM, HP1b chromo inh inactive and CtBP-E1A blk inactive.
O=C(NCc1n[nH]c(=S)n1-c1ccc(Cl)c(Cl)c1)c1ccc(S(=O)(=O)N2CCCCC2)cc1 was read as Six1-Eya2 blk inactive, JMJD2A Tudor inh inactive, BAZ2B block inactive, G9a block 8.9µM, HP1b chromo inh inactive and CtBP-E1A blk inactive.
Screening COc1ccccc1CNC(=O)CNC(=O)N1CC(=O)Nc2ccccc21 returned Six1-Eya2 blk inactive, JMJD2A Tudor inh inactive, BAZ2B block inactive, G9a block inactive, HP1b chromo inh inactive and CtBP-E1A blk inactive.
`CC(=O)Nc1cccc(N2CCCC2=O)c1` gave Six1-Eya2 blk inactive, JMJD2A Tudor inh inactive, BAZ2B block inactive, G9a block inactive, HP1b chromo inh inactive and CtBP-E1A blk inactive.
CCN(CC)S(=O)(=O)c1ccc2c(c1)nc(SC(C)C(=O)NCC1CCCO1)n2CC (centres undefined) was read as Six1-Eya2 blk inactive, JMJD2A Tudor inh inactive, BAZ2B block inactive, G9a block 79µM, HP1b chromo inh inactive and CtBP-E1A blk inactive.
`CSCCC(NC(=O)c1ccccc1)C(=O)Nc1ccc(C)cc1` (centres undefined) gave Six1-Eya2 blk inactive, JMJD2A Tudor inh inactive, BAZ2B block inactive, G9a block inactive, HP1b chromo inh inactive and CtBP-E1A blk inactive.

High-throughput results as filed in PubChem.
